Assay [1] in a line: CEETOX_H295R_PROG: CeeTox H295R High-throughput Steroidogenesis Assay for Progesterone (PROG) (AID 2283442).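 For AC50: human H295R adrenal cells primed with 10 µM forskolin before dosing.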 As to conditions: actives raise or lower the signal. The gist of the method: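 Measured analyte is progesterone secreted by H295R cells at 48 h of chemical treatment, following 10 uM forskolin priming. Quantitation used HPLC-MS/MS against a 7-point standard curve; cytotoxicity was checked by MTT absorbance.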

Read-out in assay [2]: Tumor necrosis factor receptor superfamily member 6 (Homo sapiens) (UniProt P25445)
As to the kind of experiment: LTEA_HepaRG_FAS: Life Technologies and Expression Analysis (LTEA) Assay for Fas cell surface death receptor (FAS) using HepaRG (AID 2283447). As to conditions: mRNA level, 48 h; actives raise or lower the signal. The procedure, abridged: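 FAS transcript level was measured by TaqMan qRT-PCR against three housekeeping genes after 48 h chemical exposure. Cells were HepaRG, 0.5% DMSO vehicle, with a top concentration of 100 uM and half-log dilutions over eight points, in duplicate.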

Read-out in assay [3]: Fatty acid synthase (Homo sapiens) (UniProt P49327)
The assay can be described thus: LTEA_HepaRG_FASN: Life Technologies and Expression Analysis (LTEA) Assay for Fatty Acid Synthase (FASN) using HepaRG (AID 2283448).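 For AC50: differentiated human HepaRG liver cells in serum-free induction medium.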 As to conditions: mRNA level, 48 h; actives raise or lower the signal. The gist of the method: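 Transcript-level assay: HepaRG liver cells are treated for 48 h across an eight-point range topping at 100 uM, and FASN mRNA, normalized to three housekeeping genes, is compared with DMSO controls in both directions.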

Read-out in assay [4]: Cyclin D2 (CCND2), CCND2 (gene 894)
The assay can be described thus: LTEA_HepaRG_CCND2: Life Technologies and Expression Analysis (LTEA) Assay for Cyclin D2 (CCND2) using HepaRG (AID 2283449). To be noted: mRNA level, 48 h; actives raise or lower the signal. The procedure, abridged:
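Read-out is CCND2 mRNA level measured by qRT-PCR in human HepaRG liver cells and normalised to three housekeeping genes. Chemicals were applied for 48 h at up to 100 uM, with gain or loss fitted relative to 0.5% DMSO.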

Read-out in assay [5]: Cyclin D1 (CCND1), CCND1 (gene 595)
The assay can be described thus: LTEA_HepaRG_CCND1: Life Technologies and Expression Analysis (LTEA) Assay for Cyclin D1 (CCND1) using HepaRG (AID 2283451).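 For AC50: differentiated human HepaRG liver cells in serum-free induction medium; TaqMan qRT-PCR transcript level normalised to ACTB GAPDH and POLR2A housekeeping genes.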 To be noted: mRNA level, 48 h; actives raise or lower the signal. The gist of the method:
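Expression change is measured by qRT-PCR in HepaRG cells after 48 h treatment across eight concentrations topping at 100 uM, with duplicate wells and DMSO (0.5%) serving as baseline for bidirectional fitting.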

Read-out in assay [6]: catalase (CAT), CAT (gene 847)
The assay can be described thus: LTEA_HepaRG_CAT: Life Technologies and Expression Analysis (LTEA) Assay for catalase (CAT) using HepaRG (AID 2283452).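 For AC50: TaqMan qRT-PCR signal normalized to ACTB GAPDH and POLR2A housekeeping genes.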 As to conditions: mRNA level, 48 h; actives raise or lower the signal. The gist of the method: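 Expression of CAT was quantified by TaqMan qRT-PCR with ACTB/GAPDH/POLR2A normalization after 48 h chemical exposure of HepaRG. Eight-point half-log series, top 100 uM, in 0.5% DMSO; gain or loss fitted against vehicle.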

Read-out in assay [7]: flavin-containing dimethylaniline monooxygenases 3 (FMO3), FMO3 (gene 2328)
As to the kind of experiment: LTEA_HepaRG_FMO3: Life Technologies and Expression Analysis (LTEA) Assay for flavin-containing dimethylaniline monooxygenases 3 (FMO3) using HepaRG (AID 2283453).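 For AC50: differentiated human HepaRG liver cells in serum-free induction medium; FMO3 transcript by TaqMan qRT-PCR normalized to ACTB GAPDH and POLR2A.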 As to conditions: mRNA level, 48 h; actives raise or lower the signal. The procedure, abridged:
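HepaRG, 48 h exposure, 8-pt half-log series from 100 uM, 0.5% DMSO vehicle, duplicates; FMO3 transcript by Fluidigm TaqMan qRT-PCR, housekeeping-normalized; gain/loss fit vs DMSO.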

Read-out in assay [8]: Cytochrome P450 (CYP1A1), CYP1A1 (gene 1543)
As to the kind of experiment: LTEA_HepaRG_CYP1A1: Life Technologies and Expression Analysis (LTEA) Assay for Cytochrome P450 (CYP1A1) using HepaRG (AID 2283454). To be noted: mRNA level, 48 h; actives raise or lower the signal. The procedure, abridged:
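Using HepaRG cultures with 0.5% DMSO as vehicle, eight-concentration exposures (max 100 uM) lasted 48 h. Transcript levels were measured by TaqMan qRT-PCR and normalized to ACTB, GAPDH and POLR2A.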

Read-out in assay [9]: Cyclin Dependent Kinase Inhibitor 1A (CDKN1A), CDKN1A (gene 1026)
The assay can be described thus: LTEA_HepaRG_CDKN1A: Life Technologies and Expression Analysis (LTEA) Assay for Cyclin Dependent Kinase Inhibitor 1A (CDKN1A) using HepaRG (AID 2283450). As to conditions: mRNA level, 48 h; actives raise or lower the signal. The gist of the method:
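Gain or loss of CDKN1A transcript is scored by bidirectional fitting against 0.5% DMSO vehicle. Human HepaRG cultures receive chemicals for 48 h across an 8-point series peaking at 100 uM; expression comes from qRT-PCR.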

A short description of assay [10]: CEETOX_H295R_ESTRONE: CeeTox H295R High-throughput Steroidogenesis Assay for Estrone (AID 2283441).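 For AC50: human adrenal H295R cells prestimulated with forskolin for two days.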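 Note: estrone secreted into medium measured by LC-MS/MS after dansyl derivatization.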 As to conditions: actives raise or lower the signal. The gist of the method: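 H295R cells; 48 h forskolin (10 uM) prestimulation; 48 h compound exposure, 0.1% DMSO final. Medium estrone: MTBE extraction, dansyl derivatization, HPLC-MS/MS. Bidirectional fit vs DMSO.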

Molecules are shown by their SMILES. Several values for one entry are separate records, joined by “and”; a condition that tells them apart may be missing. Equal entries are not always repeated. Activity calls are given as the source filed them. Rule for the calls: active = hit-call score of the fitted dose curve at least 0.9, where 1 is the maximum; inactive = score below 0.9.

Sequence of Fatty acid synthase (Homo sapiens) (P49327 whole entry, looked up): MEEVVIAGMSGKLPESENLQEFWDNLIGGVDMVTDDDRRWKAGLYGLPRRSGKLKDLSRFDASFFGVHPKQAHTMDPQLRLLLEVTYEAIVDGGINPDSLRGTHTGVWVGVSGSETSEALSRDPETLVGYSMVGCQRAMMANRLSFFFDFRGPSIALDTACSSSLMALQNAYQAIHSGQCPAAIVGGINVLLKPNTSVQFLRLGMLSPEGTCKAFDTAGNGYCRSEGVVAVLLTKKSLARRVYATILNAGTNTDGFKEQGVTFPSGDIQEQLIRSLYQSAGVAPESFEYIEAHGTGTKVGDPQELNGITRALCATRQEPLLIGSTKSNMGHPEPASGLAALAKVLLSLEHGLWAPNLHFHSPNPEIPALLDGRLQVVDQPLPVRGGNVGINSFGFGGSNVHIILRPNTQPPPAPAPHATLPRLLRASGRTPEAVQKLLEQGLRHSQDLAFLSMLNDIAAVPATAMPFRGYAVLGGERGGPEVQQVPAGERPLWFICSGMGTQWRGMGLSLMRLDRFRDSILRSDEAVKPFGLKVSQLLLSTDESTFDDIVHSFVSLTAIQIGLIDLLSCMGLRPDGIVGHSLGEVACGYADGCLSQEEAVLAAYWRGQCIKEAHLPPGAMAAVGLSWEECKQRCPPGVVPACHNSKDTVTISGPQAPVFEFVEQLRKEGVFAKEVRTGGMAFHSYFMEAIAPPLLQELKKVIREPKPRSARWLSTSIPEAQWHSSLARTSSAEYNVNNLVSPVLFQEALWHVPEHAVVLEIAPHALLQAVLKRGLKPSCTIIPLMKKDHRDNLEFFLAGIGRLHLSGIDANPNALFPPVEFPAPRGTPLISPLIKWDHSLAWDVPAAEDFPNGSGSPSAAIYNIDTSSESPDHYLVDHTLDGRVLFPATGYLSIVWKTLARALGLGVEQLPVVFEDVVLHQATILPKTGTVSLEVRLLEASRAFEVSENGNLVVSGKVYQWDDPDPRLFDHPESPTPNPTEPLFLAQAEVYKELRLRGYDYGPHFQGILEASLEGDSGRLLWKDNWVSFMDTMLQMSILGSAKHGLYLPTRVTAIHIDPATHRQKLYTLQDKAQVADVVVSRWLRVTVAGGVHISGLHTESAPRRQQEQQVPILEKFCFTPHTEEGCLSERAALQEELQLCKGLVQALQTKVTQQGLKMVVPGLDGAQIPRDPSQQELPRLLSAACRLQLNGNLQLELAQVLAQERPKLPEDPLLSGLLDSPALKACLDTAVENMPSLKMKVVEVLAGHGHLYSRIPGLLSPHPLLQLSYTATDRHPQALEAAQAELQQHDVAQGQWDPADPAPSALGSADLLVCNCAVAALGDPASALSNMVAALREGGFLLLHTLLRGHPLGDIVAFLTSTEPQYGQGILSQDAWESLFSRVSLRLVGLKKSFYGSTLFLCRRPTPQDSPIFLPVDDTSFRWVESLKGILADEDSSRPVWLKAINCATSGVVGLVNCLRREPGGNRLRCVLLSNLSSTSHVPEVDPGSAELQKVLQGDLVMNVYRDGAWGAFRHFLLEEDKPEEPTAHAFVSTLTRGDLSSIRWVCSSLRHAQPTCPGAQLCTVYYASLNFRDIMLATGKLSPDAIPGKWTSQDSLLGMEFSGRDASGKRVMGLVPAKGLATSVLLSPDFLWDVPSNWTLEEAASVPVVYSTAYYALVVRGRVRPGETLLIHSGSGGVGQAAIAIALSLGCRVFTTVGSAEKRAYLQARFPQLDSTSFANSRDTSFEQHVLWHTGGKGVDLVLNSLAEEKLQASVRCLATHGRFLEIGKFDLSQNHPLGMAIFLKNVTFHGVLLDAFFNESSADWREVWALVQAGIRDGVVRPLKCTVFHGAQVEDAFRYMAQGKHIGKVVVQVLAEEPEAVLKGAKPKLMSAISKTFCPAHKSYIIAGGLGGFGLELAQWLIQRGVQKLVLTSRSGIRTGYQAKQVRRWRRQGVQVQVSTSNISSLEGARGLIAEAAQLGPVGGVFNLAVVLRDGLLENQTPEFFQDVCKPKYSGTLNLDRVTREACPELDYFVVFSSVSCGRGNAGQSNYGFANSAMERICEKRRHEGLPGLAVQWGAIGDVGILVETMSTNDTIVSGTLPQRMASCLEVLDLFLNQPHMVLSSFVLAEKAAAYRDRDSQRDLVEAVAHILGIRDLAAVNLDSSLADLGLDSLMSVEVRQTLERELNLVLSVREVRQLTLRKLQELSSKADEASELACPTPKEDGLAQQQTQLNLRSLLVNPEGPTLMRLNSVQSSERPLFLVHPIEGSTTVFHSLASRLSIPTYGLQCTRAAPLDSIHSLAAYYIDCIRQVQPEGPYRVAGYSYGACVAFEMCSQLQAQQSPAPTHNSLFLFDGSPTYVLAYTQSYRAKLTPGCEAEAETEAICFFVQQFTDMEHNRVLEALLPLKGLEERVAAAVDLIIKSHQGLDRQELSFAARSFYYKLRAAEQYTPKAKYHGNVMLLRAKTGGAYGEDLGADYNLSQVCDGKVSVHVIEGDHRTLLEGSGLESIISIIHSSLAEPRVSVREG

For `Cc1ccccc1CO[C@@H]1C[C@@]2(C(C)C)CC[C@]1(C)O2`, the outcome in assay [1], in assay [2], in assay [3], in [4], in assay [5] and in assay [6] was inactive. Moreover, in [7], the outcome was inactive. The AC50 in assay [8] is 44.4 µM (active).
In the case of `O=C(N[C@H]1CN2CCC1CC2)c1cc2ccoc2cn1`, the molecule was called inactive in assay [2], in [3], in assay [4], in [9], in [5] and in assay [6]. In [7], the outcome was inactive. The AC50 in assay [8] was 50 µM (active).
`Cc1cc(-c2ccc(N)c(C)c2)ccc1N`: the AC50 in [1] is 2.96 µM (active) and 31.1 µM (active); in assay [3], 25.1 µM (active); in assay [7], 25.1 µM (active); in assay [8], 20.3 µM (active). Also, the outcome in assay [2], in assay [4], in assay [9] and in [6] was inactive.
For `CCOP(=S)(OCC)SCSC(C)(C)C`, the outcome in assay [1], in assay [2], in [3], in assay [4], in [5] and in assay [6] was inactive. For the same molecule, the result in assay [7] and in [8] was inactive.
`Cc1cccc(C)c1N`: the molecule was called inactive in assay [10], in assay [1], in [2], in [3], in [4] and in [6]. In addition, in assay [7], the call was inactive. The AC50 in assay [8] is 51.8 µM (active).
For `c1cc2ccc3cccc4ccc(c1)c2c34`, the AC50 in assay [1] is 13.9 µM (active); in [4], 5 µM (active); in [8] it was 24.3 µM (active). In addition, the molecule was classed as inactive in assay [2], in [3], in assay [5], in [6] and in assay [7].
`CC1=C2C[C@H]3[C@@H](CC=C4C[C@@H](O)CC[C@@]43C)[C@@H]2CC[C@]12O[C@@H]1C[C@H](C)CN[C@H]1[C@H]2C`: the call in [2], in [3], in assay [4], in assay [9], in assay [5] and in [6] was inactive. In addition, the result in assay [7] was inactive. Further, the AC50 in [8] was 34.3 µM (active).
`CCC(C)(CC)c1cc(NC(=O)c2c(OC)cccc2OC)on1`: the outcome in [1], in assay [2], in [4], in assay [5], in [6] and in assay [7] was inactive. For the same molecule, the AC50 in assay [3] is 33.8 µM (active); in [8], 10.2 µM (active).
For `ClC1=C(Cl)[C@]2(Cl)[C@@H]3[C@H]4C[C@H]([C@@H]5O[C@H]45)[C@@H]3[C@@]1(Cl)C2(Cl)Cl`, the AC50 is 3 µM (active) in assay [1], 87.6 µM (active) in assay [3], 13.3 µM (active) in [6] and 50 µM (active) in assay [7]. In addition, the molecule was called inactive in assay [2], in [9] and in assay [8].
On to `ClC(Cl)=C(c1ccc(Cl)cc1)c1ccc(Cl)cc1`, for which the call in assay [2], in assay [4], in assay [9], in assay [6] and in assay [7] was inactive. The half-maximal activity concentration (AC50) in assay [3] is 50 µM (active); in assay [8], 36.8 µM (active).
Take `Clc1ccc(C(Cl)(Cl)Cl)cc1`: the call in [2], in assay [3], in assay [4], in assay [9], in [6] and in assay [7] was inactive. The molecule was called inactive in [8].
On to `N#Cc1ccc(N(CC(N)=O)CC(F)(F)F)cc1C(F)(F)F`, for which the result in assay [10], in assay [1], in assay [2], in [3], in assay [4] and in [9] was inactive. Also, the molecule was classed as inactive in assay [6] and in assay [7]. Also, the AC50 in assay [8] was 50 µM (active).
On to `CC(C)(O)C(=O)Nc1ccc([N+](=O)[O-])c(C(F)(F)F)c1`, for which the concentration at half-maximal activity (AC50) in assay [2] was 0.0219 µM (active); in assay [4], 0.0398 µM (active); in assay [8], 0.0423 µM (active). The result in assay [3], in assay [9], in assay [6] and in assay [7] was inactive.
For the molecule `Cc1cc2c3c(c1)C(c1ccccc1)=N[C@@H](NC(=O)c1ccncc1)C(=O)N3CC2`, the molecule was classed as inactive in assay [10], in [2], in [4], in [5] and in assay [6]. For the same molecule, the AC50 in [1] is 28.1 µM (active); in assay [3], 50 µM (active); in assay [7], 81.8 µM (active); in assay [8] it was 24.4 µM (active).
For the molecule `C[C@]12CCC(=O)C=C1CC[C@@H]1[C@@H]2CC[C@@]2(C)[C@H]1CC[C@]2(C)O`, the call in assay [1], in [2], in [4], in assay [6] and in assay [8] was inactive. In addition, the values for the AC50 in assay [3], in assay [9] and in assay [7] were 66.1 µM (active), 79.9 µM (active) and 66 µM (active), respectively.
Take `CCCN(CCC)N=O`: the call in assay [2], in assay [3], in assay [4], in assay [9], in assay [6] and in assay [7] was inactive. For the same molecule, the AC50 in [8] is 50 µM (active).
Take `Clc1ccc(C(c2ccccc2Cl)C(Cl)(Cl)Cl)cc1` (stereo not given): the molecule was called inactive in assay [10], in [1] and in assay [2]. Also, the AC50 in assay [3] was 50 µM (active); in assay [6], 19.3 µM (active); in assay [7], 74.6 µM (active); in assay [8] it was 20 µM (active).
Regarding `Oc1ccc(Cl)cc1Cl`, the concentration at half-maximal activity (AC50) in assay [10] is 24.4 µM (active). Also, the molecule was classed as inactive in [1], in assay [2], in assay [3], in [4], in assay [6] and in [7]. For the same molecule, in [8], the result was inactive.
`Nc1ccc(-c2ccc(N)cc2)cc1`: the molecule was classed as inactive in assay [10], in [2], in assay [3], in assay [4], in assay [9] and in [6]. Also, in [7], the molecule was called inactive. The figures for the AC50 in [1] and in assay [8] were 15.2 µM (active) and 50 µM (active), respectively.
Take `CCCCCCCCOC(=O)c1ccccc1C(=O)OCCCCCCCC`: the molecule was classed as inactive in assay [2], in assay [3], in assay [4], in assay [5], in [6] and in [7]. Also, the result in assay [8] was inactive.
Consider `CCNc1nc(NC(C)C)nc(SC)n1`, for which the call in assay [1], in assay [2], in assay [5] and in [6] was inactive. Moreover, the AC50 in assay [7] was 50 µM (active); in assay [8] it was 19.8 µM (active).
Regarding `O=C(O)C(F)(F)C(F)(F)C(F)(F)C(F)(F)C(F)(F)C(F)(F)C(F)(F)C(F)(F)C(F)(F)F`, the AC50 in assay [2] was 89.3 µM (active); in [3], 31.1 µM (active); in assay [9], 16.8 µM (active); in assay [5], 12.6 µM (active); in assay [6], 65.3 µM (active); in assay [7] it was 35.3 µM (active). Besides, the call in assay [4] and in assay [8] was inactive.

The term AC50 denotes the concentration at which the activity in the assay is half-maximal.

The values are drawn from PubChem BioAssay (EPA / NIEHS).
